Screening results from PubChem BioAssay.
D2 PAM-1: potentiates the human D2 dopamine receptor allosterically. actives 0.23% (n = 360,000). potentiation, % (concentration not given with the values). DiscoveRx D2 beta-arrestin cells, luminescence, 90 min; 100% = 57 uM dopamine signal. P14416; in the data active = potentiation above about 50%; inconclusive = mostly about 30% to 49%
Target sequence (P14416 whole entry, looked up): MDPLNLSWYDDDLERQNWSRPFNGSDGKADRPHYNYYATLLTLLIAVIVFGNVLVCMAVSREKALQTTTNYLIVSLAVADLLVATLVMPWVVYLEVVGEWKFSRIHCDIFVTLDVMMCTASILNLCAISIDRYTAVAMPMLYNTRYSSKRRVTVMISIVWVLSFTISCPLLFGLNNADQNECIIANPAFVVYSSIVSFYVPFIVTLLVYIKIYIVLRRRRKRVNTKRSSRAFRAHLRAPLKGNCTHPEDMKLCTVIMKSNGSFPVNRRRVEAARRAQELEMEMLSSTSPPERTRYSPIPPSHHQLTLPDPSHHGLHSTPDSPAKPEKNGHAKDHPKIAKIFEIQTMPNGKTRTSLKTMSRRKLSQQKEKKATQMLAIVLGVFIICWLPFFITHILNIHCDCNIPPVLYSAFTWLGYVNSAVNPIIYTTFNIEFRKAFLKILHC
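PathHunter D2 cells, attached overnight at 37 deg C, received compound in DMSO plus dopamine at EC20 (50 nM final) for 90 min at 37 deg C. Beta-arrestin recruitment was read as luminescence after 1 h with detection reagent at ambient temperature.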
D2 ag-1: agonists of human D2 dopamine receptor (beta-arrestin) | P14416 | DiscoveRx PathHunter D2 beta-arrestin, luminescence, 90 min; 100% = 57 uM dopamine signal | activation, % (concentration not given with the values) | actives 0.084% (n = 360,000) | AID 624465; in the data active = activation above about 40%; inconclusive = between about 15% and that limit
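DiscoveRx PathHunter D2 beta-arrestin cells (2,100/well) attached overnight, then compound-stimulated 90 min at 37 C in HBSS/10 mM HEPES/0.1% Tween-20 buffer; beta-galactosidase complementation read by luminescence after 1 h at ambient temperature. Dopamine 57 uM final (EC100) as control.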
D2 antagonist: antagonizes the human D2 dopamine receptor; AID 485344; actives 2% (n = 340,000); inhibition, % at 10 µM; HEK293 TREx D2 cells, calcium flux, dopamine EC80; P14416; in the data active = inhibition above about 30%; inactive = below that, where a call was filed; note: 0% is about no effect
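Calcium flux kinetic readout in an inducible HEK293 TREx D2 line plated overnight at 30 C. After 180 s compound exposure, an EC80 dopamine challenge follows with another 180 s kinetic read to detect antagonism.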
D2 PAM-2: positive allosteric modulators of human D2 dopamine receptor | HEK293 T-REx D2, calcium flux, EC20 dopamine potentiation | potentiation, % at 10 µM | actives 0.34% (n = 340,000);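 active = potentiation over 3 SD above the plate norm, cut at about 30% in these data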; note: 0% is about no effect
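Calcium flux readout, no-wash dye, 1 read/s. Inducible HEK293 Trex D2 line, overnight 30 C. Compound alone 180 s (agonist flags), then EC20 dopamine, another 180 s to score potentiation.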
D2 ag-2: activates the human D2 dopamine receptor; HEK293 T-REx D2 cells, calcium flux agonist mode; AID 485358; activation, % at 2 µM; actives 0.53% (n = 340,000);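 active = activation over 3 SD above normal in the single-dose calcium agonist read, cut at about 30% in these data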; note: 0% is about no effect
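Calcium-flux readout, 1 cycle/sec over 180 s following compound pin transfer, in inducible HEK293 Trex D2 cells (force-coupled); dopamine controls included. Positive calcium responses during this window marked compounds as potential agonists.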
The depositor's hits bear a star; ? = inconclusive; / = no result given. The list is not random: actives were taken first. Their share in the collection is about 2.4%.

SMILES	D2 PAM-1	D2 ag-1	D2 antagonist	D2 PAM-2	D2 ag-2
Cc1nn(Cc2ccc([N+](=O)[O-])cc2)c(=O)n1-c1cccc(Cl)c1	-3	5	32*	-2	0
C/C(=N\Nc1ccc(S(=O)(=O)Nc2ccccc2)cc1[N+](=O)[O-])c1ccncc1	/	/	/	21	/
N/C(Cc1ccc([N+](=O)[O-])cc1)=N\OC(=O)c1ccc([N+](=O)[O-])cc1	61*	42*	-1	12	0
CC(=O)Nc1ccc(S(=O)(=O)NCCc2csc3nc(-c4cccc(C)c4)nn23)cc1	/	/	/	-1	0
COc1cccc(CC(=O)NCc2ccc3c(c2)CCN3C(C)=O)c1	/	/	/	-6	0
CCOc1ccc(OCC(=O)OCc2csc(CC(=O)Nc3ccccc3C)n2)cc1	6	1	7	42*	1
CC(=O)NC1CC2CCC(C1)N2Cc1ccc(C)cc1 (stereo unspecified)	-41	2	51*	-20	1
O=C(C1CCN(S(=O)(=O)N2CCOCC2)CC1)N1CCc2ccccc21	-14	-5	36*	0	-1
CCOc1ccc(C(C)NC(=S)NC2CCCCC2)cc1 (stereo unspecified)	14	1	/	/	/
CN1C(=O)Cc2cc(S(=O)(=O)NCc3ccccc3Cl)ccc21	/	/	/	-13	/
Cc1nn(C2CCS(=O)(=O)C2)c(C)c1CN(C)C(=O)c1ccc(S(=O)(=O)N(C)C)cc1 (stereo unspecified)	0	8	/	/	/
CC1Oc2ccccc2C=C1/C=C1/SC(N2CCOCC2)=NC1=O (stereo unspecified)	-1	-1	-8	36*	0
CCC(NC(=O)Nc1cc(Cl)ccc1OC)c1c(-n2cccc2)sc2c1CCN(C)C2 (stereo unspecified)	/	/	/	-7	1
CCOC(=O)N1CCN(c2c(NCCc3ccc(OC)c(OC)c3)c(=O)c2=O)CC1	-3	-1	36*	2	0
Nc1ncccc1OCc1cccc(C(F)(F)F)c1	2	5	-10	32*	0
C=CCc1ccc(OCCOCCN(C)C)c(OC)c1	-26	0	5	31*	0
O=C(c1ccc2c(=O)n(CCc3ccccc3)c(=O)[nH]c2c1)N1CCN(c2ccc(F)cc2)CC1	16	8	0	-6	0
O=C(c1ccco1)[C@@H]1[C@@H]2C(=O)N(c3ccc(F)cc3)C(=O)[C@@H]2[C@H]2C=Cc3ccccc3N21	-1	-1	43*	12	1
C/C(O)=C(/C=Nc1ccccc1)C(=O)Nc1ccccc1	-1	-3	33*	11	1
Cn1c(SCC2CCCO2)nnc1-c1ccncc1 (stereo unspecified)	4	1	7	5	0
Cc1cc(=O)oc2cc(OCC(=O)NCc3ccco3)ccc12	2	2	0	35*	0
CN1CCN(C2CC(=O)N(c3ccc4c(c3)OCCO4)C2=O)CC1 (stereo unspecified)	15	-1	-2	-12	1
CC(=O)Nc1ccc(S(=O)(=O)N(C2=NCC(C)S2)c2ccccc2)cc1 (stereo unspecified)	-43	1	51*	-6	0
CCOC(=O)C1(CCc2ccccc2)CCN(Cc2c(O)cccc2OC)CC1	-2	-4	37*	-20	0
COc1ccc(N2C(=O)CSC23C(=O)N(CC(=O)NCCc2ccccc2)c2ccccc23)cc1 (stereo unspecified)	/	/	/	0	2
SMILES	D2 PAM-1	D2 ag-1	D2 antagonist	D2 PAM-2	D2 ag-2
Cc1c(CC(=O)N[C@@H](C)C(=O)O)c(=O)oc2cc3c(cc12)CCC(C)(C)O3	-3	-2	36*	-6	0
COc1ccc(NC(=O)CN2CCN(C(=O)c3ccco3)CC2)c(OC)c1	4	10	-9	-9	39*
O=C(CNCc1ccco1)Nc1ccccc1-n1cccc1	-4	0	38*	12	0
COc1cc(NC(=O)c2ccccc2-n2cnnn2)cc(OC)c1	-2	-2	-7	-7	0
CC1=C(C(=O)OCC2CCCO2)C(c2coc3ccc(C)cc3c2=O)C2=C(CCCC2=O)N1 (stereo unspecified)	-6	-4	-5	31*	0
O=C(c1cccs1)N1CCN=C1SCc1ccccc1F	-4	-1	-8	-21	33*
COc1ccc(CNC(=O)C(C)OC(=O)c2cccs2)cc1 (stereo unspecified)	1	-4	-3	33*	0
COc1ccccc1C(=O)NNC(=O)CN(C)S(=O)(=O)c1ccc(Cl)cc1	-7	-3	/	/	/
CCOC(=O)C1(Cc2ccccc2)CCN(Cc2nccn2CC)CC1	-3	-4	65*	4	0
CCCc1nnc2n1N=C(c1ccc(OC)c(OC)c1)CS2	2	0	13	89*	1
Cc1cccc(NC(=O)NC(C)C(c2cccs2)N2CCOCC2)c1 (stereo unspecified)	-10	-6	30*	11	1
Cc1cccc(N/C=C/C(=O)c2cccs2)c1C	-24	-4	4	-3	-1
COCc1cccc(-c2csc(C(C)(NC(C)=O)c3ccccc3)n2)c1 (stereo unspecified)	-6	-2	/	/	/
CN(c1ccccc1)S(=O)(=O)c1ccc(Cl)c(C(=O)NC2=NCCS2)c1	8	3	-11	31*	-1
CCCc1nc2ccccc2n2c(-c3cccc(C)c3)c3c(=O)n(C)c(=O)n(C)c3c12	/	/	/	/	-1
Cc1ccc(S(=O)(=O)N(C)C)cc1NC(=S)N1CCCCC1CO (stereo unspecified)	-9	-3	39*	-18	0
Cc1nc2ccccc2c(C)c1C(=O)c1ccccc1	-9	-1	30*	7	1
O=C(NCc1ccccc1)C(c1cccnc1)N(C(=O)c1ccccn1)c1ccccc1F (stereo unspecified)	-6	-5	-1	1	-1
N#C/C(=C\c1ccccc1)C(=O)Nc1sc2c(c1C(N)=O)CCC2	/	/	/	1	0
Cc1cc(C)cc(NC(=O)N2CCN3CCCCC3C2)c1 (stereo unspecified)	/	/	/	8	-1
COc1ccc(Nc2cc(C(=O)NCc3ccccc3)c3ccccc3n2)cc1OC	/	/	/	/	0
COc1ccc2c(c1)cc(C(=O)N[C@@H](CCSC)C(=O)N1CCC(C(=O)O)CC1)n2C	-7	5	-7	-2	-2
Oc1ccc(N2CCN(c3ncnc4sc5c(c34)CCC5)CC2)cc1	68*	11	-9	4	0
Fc1cccc(Cc2noc(CN3CCOCC3)n2)c1	-11	-4	8	-6	0
O=C(NCCCN1CCN(CCCNC(=O)c2cccc(Cl)c2)CC1)c1cccc(Cl)c1	-24	-2	2	-11	-1
N/C(=N\OC(=O)c1cccc(Cl)c1)c1ccncc1	16	?	-1	4	0
